Bioassay records deposited in PubChem BioAssay by several laboratories.
Rv3671c inh = inhibits the M. tuberculosis serine protease Rv3671c; P9WHR9; inhibition, % at 5.96 µM; 320,000 compounds, 0.048% hits; AID 2606; in the data active means inhibition above about 38%;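 further: extracellular domain of Rv3671c used as enzyme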
FBA Mtb inh = Mtb fructose-bisphosphate aldolase inhibition. purified M. tuberculosis FBA, fluorescence read-out. inhibition, % at 1 µM. 360,000 compounds, 2.3% hits. AID 588726
BH1578 lux ind = quorum light induction in luxS cqsA deficient V. cholerae; V. cholerae BH1578 lux reporter, luminescence, 6 h; activation, % at 18.7 µM; 350,000 compounds, 0.16% hits; AID 588436; in the data active means activation mostly above about 9.7%, no sharp cut-off
Mtb UGM inh = blocks M. tuberculosis UGM enzyme | P9WIQ1 | purified UGM, fluorescence polarization probe displacement | inhibition, % at 10 µM | 320,000 compounds, 0.06% hits; in the data active means inhibition above about 10%, passing the limit was not always enough
GDH-TPI counter-1 = GDH-TPI coupled enzyme inhibition counter-screen. GDH-TPI coupled enzyme counterscreen, NADH absorbance. 360,000 compounds, 1.2% hits. AID 588335. inhibition, % at 4.8 µM; in the data active means inhibition above about 30%
RecA intein inh = blocks M. tuberculosis RecA intein splicing. cell-free RecA intein splicing, fluorescence. P9WHJ3. 290,000 compounds, 0.75% hits. inhibition, % (no concentration beside the values); in the data active means inhibition above about 30%
Target sequence (P9WHJ3 whole entry, looked up): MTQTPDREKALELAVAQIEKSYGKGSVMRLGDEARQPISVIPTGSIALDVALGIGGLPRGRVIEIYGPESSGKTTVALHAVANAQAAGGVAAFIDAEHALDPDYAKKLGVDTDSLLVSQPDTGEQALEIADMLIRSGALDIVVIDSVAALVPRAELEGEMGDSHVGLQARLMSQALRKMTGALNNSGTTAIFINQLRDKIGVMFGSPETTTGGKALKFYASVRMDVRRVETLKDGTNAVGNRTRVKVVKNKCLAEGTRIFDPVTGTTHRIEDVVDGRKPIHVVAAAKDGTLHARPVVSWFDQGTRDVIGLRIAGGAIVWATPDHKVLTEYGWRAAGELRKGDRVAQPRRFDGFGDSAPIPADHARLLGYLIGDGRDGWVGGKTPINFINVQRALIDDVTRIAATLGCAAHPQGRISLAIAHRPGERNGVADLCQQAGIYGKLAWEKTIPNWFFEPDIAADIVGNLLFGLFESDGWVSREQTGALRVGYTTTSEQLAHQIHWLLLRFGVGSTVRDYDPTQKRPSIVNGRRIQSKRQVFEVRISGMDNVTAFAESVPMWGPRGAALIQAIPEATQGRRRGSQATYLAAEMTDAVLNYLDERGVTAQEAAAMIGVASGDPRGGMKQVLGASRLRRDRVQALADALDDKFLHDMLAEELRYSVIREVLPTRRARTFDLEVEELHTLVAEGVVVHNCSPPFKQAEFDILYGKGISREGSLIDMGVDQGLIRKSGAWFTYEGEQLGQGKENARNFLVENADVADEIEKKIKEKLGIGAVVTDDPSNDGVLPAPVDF
Mtb FBA inh conf = Mtb FBA inhibition, confirmed. shares compounds with FBA Mtb inh. purified M. tuberculosis FBA, fluorescence read-out. inhibition, % at 1 µM. 5,600 compounds, 78% hits. AID 651616
GDH-TPI counter-2 = inhibits GDH-TPI coupling enzymes, flagging Mtb FBA hits. inhibition, % at 1 µM. 5,600 compounds, 81% hits. shares compounds with FBA Mtb inh. GDH-TPI coupled enzyme counterscreen, fluorescence; in the data active means inhibition above about 10%
Hits are given with their value; i = inactive; nt = no result shown; + = active, no number. Shown are actives, neighbours in structure and some others; about 4.1% of the full set was active somewhere. Unless noted, no stated cut-off is given here; in the data, active means inhibition above about 27%; inactive means the rest.

SMILES | Rv3671c inh | FBA Mtb inh | BH1578 lux ind | Mtb UGM inh | GDH-TPI counter-1 | RecA intein inh | Mtb FBA inh conf | GDH-TPI counter-2
O=C(COc1ccc2ccc(=O)oc2c1)NCCN1CCOCC1 | nt | 27 | i | nt | i | nt | 123 | 95
CC(C)Oc1ccc2c3c(c(=O)oc2c1)CCC3 | i | 76 | i | i | i | i | 86 | 72
Cc1cc(OCC(=O)NC(Cc2c[nH]c3ccc(O)cc23)C(=O)O)c2c(C)c(C)c(=O)oc2c1 (configuration not stated) | i | 32.6 | i | i | i | i | + | +
O=C(c1ccc(Cl)c(S(=O)(=O)N2CCCCCC2)c1)N1CCCC(C(F)(F)F)C1 (configuration not stated) | i | 45 | i | i | i | i | 65 | 46
CCOc1ccc2oc(C(=O)OCC(=O)N3C(C)CCCC3C)c(C)c2c1 (configuration not stated) | i | 48 | i | i | i | nt | 91 | 87
COc1ccc(CCC(=O)NNC(=O)Nc2cc(Cl)ccc2C)cc1 | nt | i | i | i | i | i | nt | nt
COc1cc(/C=N/O)ccc1Oc1cnccn1 | i | i | i | i | i | i | nt | nt
CCC(C)NC(=O)CCc1c(C)nc2c(c(C)nn2-c2ccccc2)c1C (configuration not stated) | i | 44.4 | i | i | i | i | 50.5 | 33.9
CC1(C)Cc2[nH]c(=O)c(C#N)cc2CS1 | i | i | i | i | i | i | nt | nt
CCOC(=O)C1CCCN(C(=O)CCc2nnc(-c3ccc(C(C)=O)s3)o2)C1 (configuration not stated) | i | i | i | i | i | i | nt | nt
Cn1cnc([N+](=O)[O-])c1S(=O)(=O)Oc1ccc(Cl)cc1 | nt | i | i | nt | i | nt | nt | nt
COC(=O)C1=CN(C2CC2)C=C(C(=O)OC)C1c1ccc(C(F)(F)F)cc1 | i | i | i | i | i | i | nt | nt
Cc1ccc(NS(=O)(=O)c2cc(-c3cc(C)no3)ccc2C(C)C)nc1 | i | 37.3 | i | i | i | i | 29.1 | 24.0
On1c2c(c3c4nonc4ccc31)CCCC2 | i | nt | nt | i | nt | i | nt | nt
Cc1ccc(NCC(=O)N=Nc2c(O)[nH]c3ccc([N+](=O)[O-])cc23)cc1 | i | nt | nt | i | nt | i | nt | nt
COc1ccc(-c2nnc(C)c3nocc23)cc1 | i | i | i | i | i | i | nt | nt
COc1ccc2nc3c(cc2c1)c(NC(=O)C1CCCO1)nn3CC(C)C (configuration not stated) | i | 39.3 | i | i | i | i | i | i
COc1ccc(OC)c(/C=N/NC(=O)C(O)c2ccccc2)c1 (configuration not stated) | i | 101 | i | i | i | i | 82 | 62
COCCNC(=O)C1(C)Cc2c(-c3ccc4c(c3)OCO4)ccnc2O1 (configuration not stated) | nt | 96 | i | nt | i | nt | 71 | 51
O=C1c2ccccc2NC(c2ccccc2)N1Cc1ccco1 (configuration not stated) | i | 51 | nt | i | i | i | i | i
COc1ccc(CNC(=O)C(C)Sc2nc3ccccc3c(=O)n2CCCN2CCOCC2)cc1 (configuration not stated) | i | i | i | i | i | i | nt | nt
COCCNc1nc(SC)nc2sc3c(c12)CCN(C)C3 | i | 80.3 | i | i | i | i | 196.2 | 176.6
Cc1ccc(CNC(=O)CN(Cc2cccs2)C(=O)C2(C)CC(=O)N=C3C=CC=CN32)cc1 (configuration not stated) | i | 80 | i | i | i | i | 51 | 39
CC1(C(=O)O)CCCN(C(=O)c2ccc(F)cc2Cl)C1 (configuration not stated) | nt | i | i | nt | i | nt | nt | nt
Cc1c(NC(=O)COC(=O)c2ccccc2O)c(=O)n(-c2ccccc2)n1C | nt | i | i | nt | i | nt | nt | nt
SMILES | Rv3671c inh | FBA Mtb inh | BH1578 lux ind | Mtb UGM inh | GDH-TPI counter-1 | RecA intein inh | Mtb FBA inh conf | GDH-TPI counter-2
COCCCNC(=O)c1c(NC(=O)c2ccccc2Cl)n(Cc2ccccc2)c2nc3ccccc3nc12 | i | i | i | i | i | i | nt | nt
O=C(NCCc1ccc(Cl)cc1Cl)C1=CC=CN2CCS(=O)(=O)N=C12 | i | 27 | i | i | i | nt | 178 | 129
CCC(=O)c1ccc(/C=C/c2nc3ccccc3n2C)o1 | i | 83 | i | i | i | i | i | i
N#Cc1c(N(CCO)CCO)nc(N)c2c(N)nc3c(c12)CC(=O)N3CC1CCCO1 (configuration not stated) | i | 36.7 | i | i | i | i | 171.3 | 151.9
Cc1ccc(S(=O)(=O)CCC(=O)OCC(=O)c2cc(C)ccc2C)cc1 | i | i | i | i | i | i | nt | nt
O=C(/C=C/[C@H]1O[C@@H](n2ccc(=O)[nH]c2=O)[C@H](O)[C@@H]1O)N1CCN(Cc2ccc(F)cc2)CC1 | nt | i | nt | nt | nt | nt | nt | nt
c1coc(-c2ccnc(-n3cccc3)n2)c1 | i | 31.2 | i | nt | i | i | 147.4 | 128.9
Cc1ccccc1N(C(=O)c1snc(C(N)=O)c1N)C(C(=O)NCc1ccccc1)c1ccc(O)cc1 (configuration not stated) | i | 42.6 | i | i | i | i | i | i
COCc1cc(C)c(C#N)c(=S)[nH]1 | i | i | i | i | i | i | nt | nt
CC(C)c1cc(Cn2c3ccccc3c(=O)n2C(C)CBr)on1 (configuration not stated) | nt | 95.7 | nt | nt | nt | nt | 69.8 | 45.8
c1ccc(Nc2ccc3ccccc3c2)cc1 | nt | 33 | i | nt | i | nt | 145 | 97
Cn1cc(-c2nc3ccccc3[nH]2)c2ccccc21 | i | 44 | i | i | i | i | i | i
CCOc1ccc(N=c2oc3cc(O)ccc3cc2C(=O)NCC2CCCO2)cc1 (configuration not stated) | i | 55.7 | i | i | i | i | 38.6 | 36.4
O=C(CSc1nnc2n1CCCN2)c1ccc([N+](=O)[O-])cc1 | i | i | i | i | i | i | nt | nt
COC(=O)Cc1c(C)c2ccc(OCC(C)=O)c(C)c2oc1=O | i | 79 | i | i | i | i | i | i
Cc1c(C(=O)N2CCC2(C)C(=O)O)oc2ccccc12 (configuration not stated) | nt | i | i | nt | i | nt | nt | nt
CC1(C)Oc2cc3oc(C(=O)O)cc(=O)c3cc2-c2ccccc21 | nt | 95 | i | nt | i | nt | i | i
c1ccc(-c2cn3ccccc3n2)cc1 | nt | 35 | i | nt | i | nt | i | i
CCCCN(CCCC)c1ccc(C(=O)c2ccccc2C(=O)O)c(O)c1 | i | i | i | i | i | i | nt | nt
